Test results: PubChem BioAssay
Activity calls are given as the source filed them.

How the values were obtained:
[1] = test system: Plasmodium falciparum Sir2 (PF13_0152, Sir2A); assay: pfSir2 binders on small-molecule microarrays, primary screen, biochemical, small-molecule microarray, 635 nm fluorescence (AID 1098); details: small-molecule microarray binding, fluorescence 635 nm; higher = more signal;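 note: score merges spot fluorescence intensity with its signal-to-noise ratio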
[2] = small-molecule microarray binders of probe aDKK1, primary screen, biochemical, biotinylated probe, 635/667 nm fluorescence (AID 1099); details: higher = more signal;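 note: score merges 667nm spot fluorescence with signal to noise across triplicate slides; reference of the scale not given here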
[3] = small-molecule microarray binders of probe aCHRDL2, primary screen, biochemical, biotinylated probe, 635/667 nm fluorescence (AID 1100); details: higher = more signal
[4] = splicing luciferase reporter signal modulators, primary screen, spliceosome inhibition project, cell-based, HEK293, splice +/- reporter (AID 1101); details: luminescence, 24 h, higher = more signal, called active from +8 up or from −8 down;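 note: HEK293 cells carrying a splicing-competent luciferase reporter gene; test concentration not given here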
[5] = target: Fibroblast growth factor 10 (Homo sapiens) (UniProt O15520); assay: FGF10 binders on small-molecule microarrays, primary screen, biochemical, small-molecule microarray, 635 nm fluorescence (AID 1102); details: FGF10 binding, fluorescence 635 nm, higher = more signal
Fibroblast growth factor 10 (Homo sapiens), sequence (O15520 whole entry, looked up): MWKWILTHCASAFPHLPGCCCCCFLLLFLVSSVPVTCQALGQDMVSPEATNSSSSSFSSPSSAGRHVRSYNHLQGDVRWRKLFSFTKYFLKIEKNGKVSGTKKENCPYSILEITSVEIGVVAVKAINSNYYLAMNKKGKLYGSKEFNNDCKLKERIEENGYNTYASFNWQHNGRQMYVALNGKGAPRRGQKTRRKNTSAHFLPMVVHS

[6] = test system: glycogen synthase kinase-3 (GSK3A per assay name; protocol says GSK3B); assay: GSK3 binders on small-molecule microarrays, primary screen, biochemical, small-molecule microarray, 635 nm fluorescence, GSK3A (AID 1103); details: small-molecule microarray binding, fluorescence 635 nm; higher = more signal; note: the record names both GSK3A and GSK3B
[7] = target: Epidermal growth factor receptor (Homo sapiens) (UniProt P00533); assay: EGFR binders on small-molecule microarrays, primary screen, biochemical, small-molecule microarray, 635 nm fluorescence (AID 1104); details: EGFR binding, higher = more signal;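 note: score merges 667 nm emission intensity with spot signal to noise over triplicate slides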
Epidermal growth factor receptor (Homo sapiens), sequence (P00533 whole entry, looked up): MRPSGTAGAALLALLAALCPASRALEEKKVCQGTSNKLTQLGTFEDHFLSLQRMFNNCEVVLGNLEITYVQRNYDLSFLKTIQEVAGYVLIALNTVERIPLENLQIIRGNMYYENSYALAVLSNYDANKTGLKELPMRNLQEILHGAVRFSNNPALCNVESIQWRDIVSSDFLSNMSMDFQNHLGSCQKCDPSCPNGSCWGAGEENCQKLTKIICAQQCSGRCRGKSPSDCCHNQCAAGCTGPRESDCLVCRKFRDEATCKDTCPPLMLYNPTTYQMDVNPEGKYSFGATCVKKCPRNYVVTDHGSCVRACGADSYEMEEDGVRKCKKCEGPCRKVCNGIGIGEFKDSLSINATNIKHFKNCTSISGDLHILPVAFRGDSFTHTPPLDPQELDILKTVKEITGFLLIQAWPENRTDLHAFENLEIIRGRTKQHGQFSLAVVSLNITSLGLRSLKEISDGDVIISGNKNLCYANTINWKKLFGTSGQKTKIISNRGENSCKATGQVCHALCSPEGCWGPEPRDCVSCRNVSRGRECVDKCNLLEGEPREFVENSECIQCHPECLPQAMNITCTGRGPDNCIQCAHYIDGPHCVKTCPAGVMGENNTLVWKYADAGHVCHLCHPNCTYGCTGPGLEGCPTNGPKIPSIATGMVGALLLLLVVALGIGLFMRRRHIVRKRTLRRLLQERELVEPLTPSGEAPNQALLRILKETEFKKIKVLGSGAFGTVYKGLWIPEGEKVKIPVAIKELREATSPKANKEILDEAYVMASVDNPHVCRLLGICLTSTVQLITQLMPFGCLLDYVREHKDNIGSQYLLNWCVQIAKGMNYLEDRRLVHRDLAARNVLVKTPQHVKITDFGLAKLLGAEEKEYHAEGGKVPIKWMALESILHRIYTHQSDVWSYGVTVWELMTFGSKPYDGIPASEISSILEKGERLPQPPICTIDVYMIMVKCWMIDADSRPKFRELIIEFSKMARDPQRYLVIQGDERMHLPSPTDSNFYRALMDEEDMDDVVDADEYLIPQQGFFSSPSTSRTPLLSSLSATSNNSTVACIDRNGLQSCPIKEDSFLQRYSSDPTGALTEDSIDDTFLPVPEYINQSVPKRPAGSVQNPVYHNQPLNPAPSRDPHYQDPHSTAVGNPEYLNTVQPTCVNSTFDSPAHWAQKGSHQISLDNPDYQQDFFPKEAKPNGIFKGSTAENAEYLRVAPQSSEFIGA

[8] = target: Follistatin-related protein 3 (Homo sapiens) (UniProt O95633); assay: FSTL3 binders on small-molecule microarrays, primary screen, biochemical, small-molecule microarray, 635 nm fluorescence (AID 1105); details: FSTL3 binding, higher = more signal;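 note: score merges emission near 667 nm and signal to noise per printed spot across three slides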
Follistatin-related protein 3 (Homo sapiens), sequence (O95633 whole entry, looked up): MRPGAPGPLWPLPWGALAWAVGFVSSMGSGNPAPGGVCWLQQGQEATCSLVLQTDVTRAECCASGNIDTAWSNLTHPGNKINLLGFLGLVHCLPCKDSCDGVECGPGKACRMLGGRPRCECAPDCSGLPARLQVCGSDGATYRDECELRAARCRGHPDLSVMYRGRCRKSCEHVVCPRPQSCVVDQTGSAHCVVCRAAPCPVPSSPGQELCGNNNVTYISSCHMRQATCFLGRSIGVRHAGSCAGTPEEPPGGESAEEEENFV

[9] = target: Dickkopf-related protein 1 (Homo sapiens) (UniProt O94907); assay: DKK1 binders on small-molecule microarrays, primary screen, biochemical, small-molecule microarray, 635 nm fluorescence scan (AID 1106); details: DKK1 binding, higher = more signal;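 note: score merges emission near 667 nm with signal to noise over three replicate slides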
Dickkopf-related protein 1 (Homo sapiens), sequence (O94907 whole entry, looked up): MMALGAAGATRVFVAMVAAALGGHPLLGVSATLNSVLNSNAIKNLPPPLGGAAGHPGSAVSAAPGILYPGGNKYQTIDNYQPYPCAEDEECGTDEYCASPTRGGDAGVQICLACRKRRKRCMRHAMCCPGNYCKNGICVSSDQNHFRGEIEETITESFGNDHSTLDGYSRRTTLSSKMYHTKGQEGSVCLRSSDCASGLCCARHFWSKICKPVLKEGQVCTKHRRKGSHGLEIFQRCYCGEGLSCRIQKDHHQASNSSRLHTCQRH

[10] = test system: Inhibin beta A chain (activin A); assay: INHBA (activin A) binders on microarrays, primary screen, biochemical, small-molecule microarray, 635 nm fluorescence scan (AID 1107); details: small-molecule microarray binding, higher = more signal;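 note: mouse activin A protein probed at 4.33 µg/mL on printed slides; score merges bound-protein fluorescence near 667 nm with spot signal-to-noise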

Compound	composite z-score [1]	composite z-score [2]	composite z-score [3]	z-score [4]	composite z-score [5]	composite z-score [6]	composite z-score [7]	composite z-score [8]	composite z-score [9]	composite z-score [10]
[N-]=[N+]=Nc1ccccc1C[C@@]1(C(=O)O)N=C(c2ccc(OCCCO)cc2)O[C@@H]1c1ccccc1	1.56	0.609	0.945	-0.282 (inactive)	0.0372	0.0458	-0.423	0.126	-0.829	0.638
C=CC[C@]12N=C(c3ccc(OCCCO)cc3)O[C@H]1c1ccccc1N(C)C2=O	1.24	0.765	0.864	-1.06 (inactive)	0.597	1.3	0.177	0.472	0.334	1.3
Cc1ccc(S[C@]2(C(=O)NC3CC3)CC(=O)N(Cc3ccccc3Cl)[C@@H]2c2ccc(CO)cc2I)cc1	1.35	0.633	0.873	-0.447 (inactive)	1.4	1.27	-0.172	0.41	0.122	1.03
CC(C)(C)OC(=O)CC[C@]1(C(=O)NCCN2CCOCC2)N=C(c2ccc(OCCCO)cc2)O[C@H]1c1ccccc1N=[N+]=[N-]	1.63	0.99	1.12	-1.03 (inactive)	0.177	1.17	0.303	0.361	-0.235	1.24
COc1ccc([Si](C)(C)[C@@H]2[C@@H](CCO)O[C@]3(C(=O)N(Cc4cccc(N5C(=O)c6ccccc6Oc6ccccc65)c4)c4ccccc43)[C@H]2C)cc1	0.307	0.0163	0.444	-1.19 (inactive)	-0.502	-0.735	-0.717	-0.491	-0.812	0.233
CN1C(=O)C2C=CC(C(O)c3c(F)cccc3Cl)N(Nc3ccccc3)C2C1=O (stereo not given)	1.54	0.308	0.92	1.29 (inactive)	0.657	-0.0475	0.257	0.71	-0.534	0.909
COC(=O)C1(Cc2ccccc2)C=C2C(=C(c3ccccc3)C(=O)C2C)CN1 (stereo not given)	-0.208	1.88	1.39	0.388 (inactive)	1.03	-0.731	-0.544	-0.147	-0.89	1.69
O=c1cccc(-c2cccc(Cl)c2)o1	0.261	0.177	0.114	0.269 (inactive)	0.227	0.415	0.167	0.149	-0.0521	0.338
CCOC(=O)C[C@H]1[C@H](OC(=O)c2ccc(-c3ccccc3)cc2)[C@@H](NC(=O)c2ccc3ccccc3n2)c2cc(OCCCO)ccc2N1C(=O)c1ccccc1	0.418	0.048	0.475	0.0748 (inactive)	0.785	0.653	0.143	1.09	0.216	0.407
COc1ccccc1CN1C(=O)c2ccccc2[C@@H](C(=O)NC(C)C)[C@@H]1c1ccc(CO)cc1	0.567	0.711	0.756	0.011 (inactive)	1.33	1.23	0.754	1.24	0.673	0.93
O=C1O[C@@H](c2ccccc2)[C@@H](c2ccccc2)N2[C@@H](c3ccc(O)cc3)[C@]3(C(=O)Nc4ccc(C#CCCO)cc43)[C@@H](C(=O)NC[C@H](O)c3ccccc3)[C@H]12	-0.029	-0.301	0.785	0.0041 (inactive)	-1.01	-0.375	-0.637	-0.802	-1.26	-0.926
COc1cc2c(cc1OC)CN(C(=O)[C@H]1[C@@H]3C(=O)O[C@@H](c4ccccc4)[C@@H](c4ccccc4)N3[C@@H](c3ccc(OCCO)cc3)[C@]13C(=O)Nc1ccc(C#CC4(O)CCCCCC4)cc13)CC2	1.09	1.59	0.623	0.415 (inactive)	1.12	1.31	1.02	1.33	1.31	1.07
COc1ccc([Si](C)(C)[C@@H]2[C@@H](CC(=O)N3CCC[C@H]3CO)O[C@]3(C(=O)N(Cc4ccc(N5C(=O)c6cccc7cccc5c67)cc4)c4ccccc43)[C@H]2C)cc1	1.56	-0.184	-0.2	-1.11 (inactive)	1.38	1.29	0.564	1.06	0.587	0.231
NC(=O)NCC#Cc1ccc2c(c1)[C@]1(C(=O)N2)[C@H](C(=O)O)[C@H]2C(=O)O[C@H](c3ccccc3)[C@H](c3ccccc3)N2[C@@H]1c1ccccc1OCCO	1.37	0.689	0.677	-1.14 (inactive)	0.991	0.558	0.363	1.01	0.351	1.4
COc1ccc([Si](C)(C)[C@@H]2[C@@H](CCO)O[C@]3(C(=O)N(Cc4cccc(N5C(=O)c6cccc7cccc5c67)c4)c4ccccc43)[C@H]2C)cc1	0.187	0.0019	0.466	-0.665 (inactive)	0.454	-0.0664	-0.491	-0.339	-0.411	-0.0335
CCCC[C@@H]1C[C@H]1[C@@H](NC(=O)c1cccnc1)c1ccc(-c2ccccc2)cc1	0.0651	-0.161	0.993	-4.22 (inactive)	-1.19	-1.2	-1.46	-1.01	-1.44	0.936
C=CCOC(=O)[C@H]1[C@@H]2C(=O)O[C@@H](c3ccccc3)[C@@H](c3ccccc3)N2[C@@H](c2ccc(OCCOC(=O)[C@H]3C[C@H]4C(=O)N[C@@H](Cc5ccccc5)C(=O)N4[C@H]3c3ccc(O)cc3)cc2)[C@]12C(=O)Nc1ccc(I)cc12	1.34	-0.188	-0.485	0.354 (inactive)	1.26	0.98	0.625	1.46	1.27	0.0385
CC=CC(O)C1C=CC2C(=O)N(C)C(=O)C2N1Nc1ccc([N+](=O)[O-])cc1[N+](=O)[O-] (stereo not given)	1.1	0.121	0.636	0.607 (inactive)	-0.49	-1.06	-0.898	-0.79	-0.232	1.11
CCCCN1CC=CC23O[C@@H]4/C=C\CCC(C)OC(=O)C4[C@H]2C(=O)N(CCCCCCO)[C@@H]3C1=O (stereo not given in full)	0.906	-0.264	0.402	0.142 (inactive)	0.107	-0.782	-0.63	-1.04	-0.842	0.703
CC(=O)n1cc(C(O)C2C=CC3C(=O)N(c4ccccc4)C(=O)C3N2Nc2ccccc2)c2ccccc21 (stereo not given)	0.454	1.81	1.52	-1.22 (inactive)	0.833	-0.669	0.444	1.19	0.325	1.93
C[C@H]1ON(c2ccc(C(=O)OC(C)(C)C)cc2)[C@@H](c2ccc(O)cc2)[C@@H]1C(=O)N1C(=O)OC[C@@H]1c1ccccc1	1.12	-0.0999	-0.232	0.242 (inactive)	0.994	1.28	0.554	1.16	0.624	-0.0428
O=C(O)[C@H]1C[C@H]2C(=O)N3CCC[C@H]3C(=O)N2[C@H]1c1cccc(OCCO)c1	1.6	0.0484	0.0998	-0.184 (inactive)	0.262	0.486	0.0626	0.384	0.884	-0.0254
COc1cc(CO)cc(I)c1O[C@H]1C=C(C(=O)NCCO)C[C@@H](N(CC2CCCCC2)C(=O)c2ccc(C(F)(F)F)cc2)[C@@H]1O	0.199	-0.267	-0.49	-0.0436 (inactive)	0.626	0.0722	0.515	0.483	0.521	0.0031
CC(C)N1C(=O)[C@@]2(c3ccc([N+](=O)[O-])cc3)CC(=O)N(C3CCCCC3)[C@@H]2c2ccc(CO)cc21	0.29	-0.227	-0.173	0.403 (inactive)	0.269	0.172	-0.137	0.656	0.501	0.859
C=CCOC(=O)[C@@H]1[C@H]2C(=O)O[C@H](c3ccccc3)[C@H](c3ccccc3)N2[C@H](c2ccc(OCCOC(=O)[C@H]3C[C@H]4C(=O)N[C@@H](CCCCN(C)C)C(=O)N4[C@H]3c3cccc(OCCO)c3)cc2)[C@@]12C(=O)Nc1ccc(I)cc12	1.41	0.097	-0.0926	0.348 (inactive)	1.02	1.32	0.605	1.32	0.626	0.208
Cc1ccc(S[C@]2(C(=O)O)CC(=O)N(Cc3ccccc3Cl)[C@@H]2c2ccc(CO)cc2)cc1	-0.189	0.505	0.938	1.39 (inactive)	-0.165	-0.851	-0.84	-1.1	-0.817	0.387
